Test results as given in PubChem BioAssay AID1159580 (chemical genetic matrix, 2015).
About 2,000 (36%) of roughly 5,500 compounds were called active. Roughly 18% stayed inconclusive and do not appear here. Some of the results follow. A number with no mark means an inactive call. No stated cut-off is given here; in the data, active means normalized growth mostly below about 0.91 (no sharp cut-off); inconclusive means no clear call, values can overlap the other calls; inactive means mostly above about 0.92.

Assay: chemical genetic growth profiling, strain panel (AID 1159580);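 further: tested at 20 µM; growth read once vehicle control cultures reached saturation at 30 °C; 1 = growth at the plate median or of vehicle wells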
Settings: growth OD
[1] = S. cerevisiae deletion strains, locus YDL101C, strain DUN1, stronger effect = lower value
[2] = S. cerevisiae deletion strains, locus YHR030C, strain SLT2, stronger effect = lower value

**Q.** Which results are given for `Clc1ccccc1-c1csc(-c2ccncc2)n1`?
**A.** normalized growth (S. cerevisiae deletion strains, locus YAR019C, strain CDC15, stronger effect = lower value): 0.962; normalized growth (S. cerevisiae deletion strains, locus YBL105C, strain PKC1, stronger effect = lower value): 0.966; normalized growth (S. cerevisiae deletion strains, locus YBR135W, strain CKS1, stronger effect = lower value): 0.964; normalized growth (S. cerevisiae deletion strains, locus YBR136W, strain MEC1, stronger effect = lower value): 0.968; normalized growth (S. cerevisiae deletion strains, locus YBR160W, strain CDC28, stronger effect = lower value): 0.962; normalized growth (S. cerevisiae deletion strains, locus YDL017W, strain CDC7, stronger effect = lower value): 0.964; normalized growth (S. cerevisiae deletion strains, locus YDL028C, strain MPS1, stronger effect = lower value): 0.966; normalized growth [1]: 0.963; normalized growth (S. cerevisiae deletion strains, locus YDL108W, strain KIN28, stronger effect = lower value): 0.965; normalized growth (S. cerevisiae deletion strains, locus YDL132W, strain cdc53, stronger effect = lower value): 0.966; normalized growth (S. cerevisiae deletion strains, locus YDL214C, strain PRR2, stronger effect = lower value): 0.971; normalized growth (S. cerevisiae deletion strains, locus YDR052C, strain DBF4, stronger effect = lower value): 0.977; normalized growth (S. cerevisiae deletion strains, locus YDR054C, strain cdc34, stronger effect = lower value): 0.922; normalized growth (S. cerevisiae deletion strains, locus YDR226W, strain ADK1, stronger effect = lower value): 0.966; normalized growth (S. cerevisiae deletion strains, locus YDR477W, strain SNF1, stronger effect = lower value): 0.937; normalized growth (S. cerevisiae deletion strains, locus YER123W, strain YCK3, stronger effect = lower value): 0.895; normalized growth (S. cerevisiae deletion strains, locus YER133W, strain GLC7, stronger effect = lower value): 0.945; normalized growth (S. cerevisiae deletion strains, locus YFL009W, strain cdc4, stronger effect = lower value): 0.942; normalized growth (S. cerevisiae deletion strains, locus YFL029C, strain CAK1, stronger effect = lower value): 0.964; normalized growth (S. cerevisiae deletion strains, locus YFR003C, strain YPI1, stronger effect = lower value): 0.964; normalized growth (S. cerevisiae deletion strains, locus YFR019W, strain FAB1, stronger effect = lower value): 0.961; normalized growth (S. cerevisiae deletion strains, locus YFR028C, strain CDC14, stronger effect = lower value): 0.96; normalized growth (S. cerevisiae deletion strains, locus YGR040W, strain KSS1, stronger effect = lower value): 0.951; normalized growth (S. cerevisiae deletion strains, locus YGR052W, strain FMP48, stronger effect = lower value): 1.02; normalized growth (S. cerevisiae deletion strains, locus YGR092W, strain DBF2, stronger effect = lower value): 0.85; normalized growth [2]: 0.946; normalized growth (S. cerevisiae deletion strains, locus YHR079C, strain IRE1, stronger effect = lower value): 0.923; normalized growth (S. cerevisiae deletion strains, locus YHR082C, strain KSP1, stronger effect = lower value): 1.12; normalized growth (S. cerevisiae deletion strains, locus YHR205W, strain SCH9, stronger effect = lower value): 1.03; normalized growth (S. cerevisiae deletion strains, locus YIL147C, strain SLN1, stronger effect = lower value): 0.962; normalized growth (S. cerevisiae deletion strains, locus YJL095W, strain BCK1, stronger effect = lower value): 0.829; normalized growth (S. cerevisiae deletion strains, locus YJL128C, strain PBS2, stronger effect = lower value): 0.933; normalized growth (S. cerevisiae deletion strains, locus YJL157C, strain FAR1, stronger effect = lower value): 0.93; normalized growth (S. cerevisiae deletion strains, locus YJR016C, strain ILV3, stronger effect = lower value): 0.964; normalized growth (S. cerevisiae deletion strains, locus YJR066W, strain TOR1 (second series), stronger effect = lower value): 0.94; normalized growth (S. cerevisiae deletion strains, locus YJR066W, strain TOR1, stronger effect = lower value): 1.02; normalized growth (S. cerevisiae deletion strains, locus YKL048C, strain ELM1, stronger effect = lower value): 0.99; normalized growth (S. cerevisiae deletion strains, locus YKL067W, strain YNK1, stronger effect = lower value): 0.974; normalized growth (S. cerevisiae deletion strains, locus YKL101W, strain HSL1, stronger effect = lower value): 0.987; normalized growth (S. cerevisiae deletion strains, locus YKL193C, strain SDS22, stronger effect = lower value): 0.949; normalized growth (S. cerevisiae deletion strains, locus YKL203C, strain TOR2, stronger effect = lower value): 0.992; normalized growth (S. cerevisiae deletion strains, locus YLR113W, strain HOG1, stronger effect = lower value): 0.969; normalized growth (S. cerevisiae deletion strains, locus YLR133W, strain CKI1, stronger effect = lower value): 0.979; normalized growth (S. cerevisiae deletion strains, locus YLR403W, strain SFP1, stronger effect = lower value): 0.927; normalized growth (S. cerevisiae deletion strains, locus YML070W, strain DAK1, stronger effect = lower value): 0.977; normalized growth (S. cerevisiae deletion strains, locus YMR001C, strain CDC5, stronger effect = lower value): 0.963; normalized growth (S. cerevisiae deletion strains, locus YMR205C, strain PFK2 (second series), stronger effect = lower value): 0.972; normalized growth (S. cerevisiae deletion strains, locus YMR277W, strain FCP1, stronger effect = lower value): 0.963; normalized growth (S. cerevisiae deletion strains, locus YNL006W, strain LST8, stronger effect = lower value): 0.97; normalized growth (S. cerevisiae deletion strains, locus YNL020C, strain ARK1, stronger effect = lower value): 0.965; normalized growth (S. cerevisiae deletion strains, locus YNL161W, strain CBK1, stronger effect = lower value): 0.96; normalized growth (S. cerevisiae deletion strains, locus YNL183C, strain NPR1, stronger effect = lower value): 1.07; normalized growth (S. cerevisiae deletion strains, locus YNL207W, strain RIO2, stronger effect = lower value): 0.962; normalized growth (S. cerevisiae deletion strains, locus YNL222W, strain SSU72, stronger effect = lower value): 0.965; normalized growth (S. cerevisiae deletion strains, locus YNL307C, strain MCK1 (second series), stronger effect = lower value): 0.971; normalized growth (S. cerevisiae deletion strains, locus YOL078W, strain AVO1, stronger effect = lower value): 0.957; normalized growth (S. cerevisiae deletion strains, locus YOL136C, strain PFK27, stronger effect = lower value): 0.97; normalized growth (S. cerevisiae deletion strains, locus YOR061W, strain CKA2, stronger effect = lower value): 0.99; normalized growth (S. cerevisiae deletion strains, locus YOR119C, strain RIO1, stronger effect = lower value): 0.981; normalized growth (S. cerevisiae deletion strains, locus YOR231W, strain MKK1, stronger effect = lower value): 0.988; normalized growth (S. cerevisiae deletion strains, locus YOR329C, strain SCD5, stronger effect = lower value): 0.964; normalized growth (S. cerevisiae deletion strains, locus YPL031C, strain PHO85, stronger effect = lower value): 0.918; normalized growth (S. cerevisiae deletion strains, locus YPL153C, strain RAD53, stronger effect = lower value): 0.925; normalized growth (S. cerevisiae deletion strains, locus YPL204W, strain HRR25, stronger effect = lower value): 0.93; normalized growth (S. cerevisiae deletion strains, locus YPL209C, strain IPL1, stronger effect = lower value): 0.965; normalized growth (S. cerevisiae deletion strains, locus YPL256C, strain CLN2, stronger effect = lower value): 1.03; normalized growth (S. cerevisiae deletion strains, locus YPR025C, strain CCL1, stronger effect = lower value): 0.968; normalized growth (S. cerevisiae deletion strains, locus YPR106W, strain ISR1, stronger effect = lower value): 0.965; normalized growth (S. cerevisiae deletion strains, locus YPR111W, strain DBF20, stronger effect = lower value): 0.97; normalized growth (S. cerevisiae deletion strains, strain NNK1, stronger effect = lower value): 0.97; normalized growth (S. cerevisiae deletion strains, strain TSCII, stronger effect = lower value): 0.951

**Q.** Which results are given for `COc1ccc(-c2nc(-c3ccc(-c4ccccc4)cc3)cs2)cc1`?
**A.** normalized growth (S. cerevisiae deletion strains, locus YAL013W, strain DEP1, stronger effect = lower value): 1.03; normalized growth (S. cerevisiae deletion strains, locus YBR229C, strain ROT2, stronger effect = lower value): 1.01; normalized growth [1]: 1.03; normalized growth (S. cerevisiae deletion strains, locus YDL134C, strain PPH21, stronger effect = lower value): 0.87 (active); normalized growth (S. cerevisiae deletion strains, locus YDR150W, strain NUM1, stronger effect = lower value): 1; normalized growth (S. cerevisiae deletion strains, locus YEL061C, strain CIN8, stronger effect = lower value): 0.979; normalized growth (S. cerevisiae deletion strains, locus YGR078C, strain PAC10, stronger effect = lower value): 1.02; normalized growth [2]: 1.08; normalized growth (S. cerevisiae deletion strains, locus YHR087W, strain rtc3, stronger effect = lower value): 1; normalized growth (S. cerevisiae deletion strains, locus YJL187C, strain SWE1, stronger effect = lower value): 0.968; normalized growth (S. cerevisiae deletion strains, locus YJR043C, strain POL32, stronger effect = lower value): 1.03; normalized growth (S. cerevisiae deletion strains, locus YJR075W, strain HOC1, stronger effect = lower value): 1.02; normalized growth (S. cerevisiae deletion strains, locus YKL190W, strain CNB1, stronger effect = lower value): 0.995; normalized growth (S. cerevisiae deletion strains, locus YLR039C, strain RIC1, stronger effect = lower value): 1.02; normalized growth (S. cerevisiae deletion strains, locus YLR058C, strain SHM2 (second series), stronger effect = lower value): 1.02; normalized growth (S. cerevisiae deletion strains, locus YLR085C, strain ARP6, stronger effect = lower value): 1.02; normalized growth (S. cerevisiae deletion strains, locus YLR262C, strain YPT6, stronger effect = lower value): 1.09; normalized growth (S. cerevisiae deletion strains, locus YML094W, strain GIM5, stronger effect = lower value): 0.999; normalized growth (S. cerevisiae deletion strains, locus YMR219W, strain ESC1, stronger effect = lower value): 1.01; normalized growth (S. cerevisiae deletion strains, locus YMR263W, strain SAP30, stronger effect = lower value): 1.01; normalized growth (S. cerevisiae deletion strains, locus YNL153C, strain GIM3, stronger effect = lower value): 1.02; normalized growth (S. cerevisiae deletion strains, locus YNL298W, strain CLA4 (second series), stronger effect = lower value): 1.09; normalized growth (S. cerevisiae deletion strains, locus YNL322C, strain KRE1, stronger effect = lower value): 1.01; normalized growth (S. cerevisiae deletion strains, locus YNR030W, strain Alg12, stronger effect = lower value): 1.02; normalized growth (S. cerevisiae deletion strains, locus YPL055C, strain LGE1, stronger effect = lower value): 1.01; normalized growth (S. cerevisiae deletion strains, locus YPL241C, strain CIN2, stronger effect = lower value): 1; normalized growth (S. cerevisiae deletion strains, locus YPR135W, strain CTF4, stronger effect = lower value): 1.14; normalized growth (S. cerevisiae strains, strain wild type, stronger effect = lower value): 1
